Experimental data: PubChem BioAssay (NCI)
Several values for one entry are separate records, joined by “and”; a condition that tells them apart may be missing. Identical values can stand only once. About 83,000 compounds went through this panel and 20% of them were active in at least one assay; those are over-represented in the sample as a whole.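 In brief: 96-well plates, 48 h treatment, single concentration, percent growth endpoint.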 Activity calls are given as the source filed them. How the source made its calls: active means growth percent below 10; inactive means the rest.

Assays:
Test in all cases: NCI-60 one-dose screen, 48 h (100 = growth as untreated, 0 = no growth, -100 = all killed)
Details in all cases: 10 µM unless noted
NCI-H23 lung = test system: NCI-H23 lung
NCI-H226 lung = test system: NCI-H226 lung
NCI-H322M lung = test system: NCI-H322M lung
HOP-62 NSCLC = test system: HOP-62 NSCLC
NCI-H460 lung = test system: NCI-H460 lung
HOP-92 NSCLC = test system: HOP-92 NSCLC
NCI-H522 lung = test system: NCI-H522 lung
786-0 renal = test system: 786-0 renal
COLO 205 colon = test system: COLO 205 colon
A549/ATCC NSCLC = test system: A549/ATCC NSCLC

SMILES | growth (NCI-H23 lung) | growth (NCI-H226 lung) | growth (NCI-H322M lung) | growth (HOP-62 NSCLC) | growth (NCI-H460 lung) | growth (HOP-92 NSCLC) | growth (NCI-H522 lung) | growth (786-0 renal) | growth (COLO 205 colon) | growth (A549/ATCC NSCLC)
COc1ccc(/C(C#N)=C/c2ccccn2)cc1 | 98% (inactive) and 102% (inactive) | 95.9% (inactive) and 128% (inactive) | 108% (inactive) and 110% (inactive) | 112% (inactive) and 109% (inactive) | 105% (inactive) and 103% (inactive) | 99.8% (inactive) | 98.1% (inactive) and 103% (inactive) | 96.7% (inactive) and 73.8% (inactive) | 112% (inactive) and 173% (inactive) | –
CC1=CCC2CC1C2(C)C (stereo unspecified) | 80.7% (inactive) and 93.5% (inactive) | 101% (inactive) and 97.7% (inactive) | 92.4% (inactive) and 94.8% (inactive) | 82.8% (inactive) and 68.9% (inactive) | 106% (inactive) and 102% (inactive) | 75.5% (inactive) and 121% (inactive) | 92.9% (inactive) and 39.9% (inactive) | 101% (inactive) and 98.6% (inactive) | 89.2% (inactive) and 103% (inactive) | –
O=C(N/N=C/c1ccc2c(c1)OCO2)c1ccncc1 | 99% (inactive) and 101% (inactive) | 108% (inactive) and 93.3% (inactive) | 114% (inactive) and 94.6% (inactive) | 99.5% (inactive) and 108% (inactive) | 101% (inactive) and 111% (inactive) | 106% (inactive) and 70.1% (inactive) | 77.8% (inactive) and 96.3% (inactive) | 109% (inactive) and 101% (inactive) | 101% (inactive) and 110% (inactive) | 108% (inactive) and 109% (inactive)
CCN(CC)CCOc1ccc2c(c1)C(=O)c1cc(OCCN(CC)CC)ccc1-2 | 79.5% (inactive) and 71.2% (inactive) | 99.7% (inactive) and 73% (inactive) | 85.8% (inactive) and 60.6% (inactive) | 58.3% (inactive) and 38.2% (inactive) | 46.2% (inactive) and 12.9% (inactive) | 20% (inactive) | 99.6% (inactive) and 69.6% (inactive) | 63.3% (inactive) and -30.9% (active) | 11.3% (inactive) and -4.52% (active) | 55.8% (inactive) and 50.6% (inactive)
CCCCCn1sc(=O)n(Cc2ccc(CNC(=O)C(C)c3ccc(CC(C)C)cc3)cc2)c1=O (stereo unspecified) | 102% (inactive) and -73.4% (active) | 94.3% (inactive) and 37.3% (inactive) | 99.5% (inactive) and 67.6% (inactive) | 99.1% (inactive) and -43.2% (active) | 102% (inactive) and 22.9% (inactive) | 73.6% (inactive) and -66.2% (active) | 85.4% (inactive) and -59.6% (active) | 95.8% (inactive) and -86.5% (active) | 122% (inactive) and -57.5% (active) | 97.4% (inactive) and -19.1% (active)
Cc1cccc(/C=C\C(=O)c2ccc(Cl)cc2)c1 | 93.9% (inactive) and 102% (inactive) | 112% (inactive) and 100% (inactive) | 103% (inactive) and 92.6% (inactive) | 109% (inactive) and 113% (inactive) | 110% (inactive) and 102% (inactive) | 82.3% (inactive) | 94.2% (inactive) | 82% (inactive) and 74.2% (inactive) | 121% (inactive) and 111% (inactive) | 88.8% (inactive) and 85.8% (inactive)
COc1ccc2cc3[n+](cc2c1OC)CCc1cc2c(cc1-3)OCO2 | 43.4% (inactive) and 50.4% (inactive) | 73.8% (inactive) and 79.5% (inactive) | 96% (inactive) and 99.4% (inactive) | 43.9% (inactive) and 85.4% (inactive) | 75.9% (inactive) and 88.9% (inactive) | 76.1% (inactive) and 20.6% (inactive) | 68.7% (inactive) and 53% (inactive) | 73.5% (inactive) and 66.9% (inactive) | 59.5% (inactive) and 68.4% (inactive) | 75.1% (inactive) and 59.4% (inactive)
CCN(CC)CCc1nc(-c2ccccc2)no1 | 83.8% (inactive) and 102% (inactive) | 85.8% (inactive) and 104% (inactive) | 100% (inactive) and 102% (inactive) | 65.2% (inactive) and 98.6% (inactive) | 102% (inactive) and 113% (inactive) | 81.5% (inactive) and 109% (inactive) | 88.5% (inactive) | 89.5% (inactive) and 101% (inactive) | 109% (inactive) | 97.5% (inactive) and 103% (inactive)
CN(Cc1ccccc1)Cc1ccccc1 | 96.6% (inactive) | 94.1% (inactive) | 81.3% (inactive) | 93% (inactive) | 110% (inactive) | 91.8% (inactive) | 97.3% (inactive) | 99.2% (inactive) | 105% (inactive) | 96.7% (inactive)
Cc1ccc(NCSc2ccc(Cl)cc2)cc1 | 80.7% (inactive) and 93.2% (inactive) | 63.5% (inactive) and 103% (inactive) | 94.8% (inactive) and 94.6% (inactive) | 112% (inactive) and 87.8% (inactive) | 82.7% (inactive) and 93.8% (inactive) | 63% (inactive) | 29% (inactive) and 47.1% (inactive) | 39.1% (inactive) and 53.7% (inactive) | 81.6% (inactive) and 93.1% (inactive) | 62% (inactive) and 63.7% (inactive)
O=C(CCl)c1ccc2c(c1)Nc1ccccc1S2 | 90.7% (inactive) and 94.2% (inactive) | 89.4% (inactive) and 91.2% (inactive) | 102% (inactive) and 92.7% (inactive) | 97.6% (inactive) and 99.8% (inactive) | 110% (inactive) and 105% (inactive) | 101% (inactive) | 66.1% (inactive) and -35.2% (active) | 63.6% (inactive) and 79.1% (inactive) | 110% (inactive) and 86.7% (inactive) | 100% (inactive) and 106% (inactive)
COc1cc(/C=N/Nc2nc3c([nH]2)c(=O)n(C)c(=O)n3C)ccc1O | 93.6% (inactive) and 111% (inactive) | 103% (inactive) and 113% (inactive) | 101% (inactive) and 105% (inactive) | 105% (inactive) and 102% (inactive) | 109% (inactive) and 111% (inactive) | 102% (inactive) | 87.8% (inactive) and 95.7% (inactive) | 95.7% (inactive) and 112% (inactive) | 119% (inactive) and 126% (inactive) | 105% (inactive) and 97.8% (inactive)
Fc1ccccc1Nc1n[nH]c(=S)s1 | 108% (inactive) | 107% (inactive) | 128% (inactive) | 108% (inactive) | 109% (inactive) | 100% (inactive) | 108% (inactive) | 101% (inactive) | 108% (inactive) | 101% (inactive)
COc1ccccc1/C=N\N=C(N/N=C/c1ccccc1OC)N/N=C/c1ccccc1OC | 58% (inactive) and 27.5% (inactive) | 85.7% (inactive) and 46.5% (inactive) | 56.5% (inactive) and 15.1% (inactive) | 74.8% (inactive) and 26.9% (inactive) | 46.3% (inactive) and 12.8% (inactive) | 68.2% (inactive) and 15.3% (inactive) | 38.6% (inactive) and 17.3% (inactive) | 74.4% (inactive) and 35.8% (inactive) | 75.6% (inactive) and 34.6% (inactive) | 61.1% (inactive) and 27.1% (inactive)
Cn1c(=O)c2[nH]c(CCCCCCCCc3nc4ccccc4[nH]3)nc2n(C)c1=O | 47.4% (inactive) and 55.2% (inactive) | 58.1% (inactive) and 66.3% (inactive) | 87.3% (inactive) and 99.6% (inactive) | 57% (inactive) and 49.2% (inactive) | 68.4% (inactive) and 73.6% (inactive) | 60.4% (inactive) | 72.8% (inactive) | 73.1% (inactive) and 75.1% (inactive) | 88% (inactive) and 99.6% (inactive) | –
O=[N+]([O-])c1ccc(-n2[nH]nnc2=S)cc1 | 98.5% (inactive) | 107% (inactive) | 92.8% (inactive) | 102% (inactive) | 110% (inactive) | 102% (inactive) | 91.3% (inactive) | 106% (inactive) | 100% (inactive) | –
